From PubChem BioAssay (NCI)
The panel holds about 79,000 compounds, 15% with a hit somewhere; the sample as a whole holds those more often. Rule as the data show it: active = growth inhibition above about 70%; inactive = the rest. Where a SMILES comes first, the peptide text is derived from it. The star is where a group is joined. Cbz = O=C(OCc1ccccc1)*

Experiments:
[1] = NCI Yeast Anticancer Drug Screen. Data for the rad50 strain (AID 155);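 also: 0% = growth of vehicle-only cultures of the same strain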; conditions: S. cerevisiae rad50 strain growth inhibition; at 50.0 µM; hits give high values
Outline: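 Yeast carrying a defined DNA repair defect were exposed to test compounds, and growth was compared with vehicle-treated controls to give percent inhibition.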

[2] = NCI Yeast Anticancer Drug Screen. Data for the mec2-1 strain (AID 157); conditions: S. cerevisiae mec2-1 strain, at 50.0 µM, hits give high values
Outline: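 Vehicle-treated cultures served as reference for growth inhibition of compound-exposed mec2-1 yeast.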

[3] = NCI Yeast Anticancer Drug Screen. Data for the sgs1 mgt1 strain (AID 161);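 also: 0% = growth of cultures given vehicle only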; conditions: S. cerevisiae sgs1 mgt1 strain, at 50.0 µM, hits give high values
Outline: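 Inhibition of yeast growth, normalised to vehicle-treated controls, is reported for a strain bearing genetic alterations in DNA damage repair.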

[4] = NCI Yeast Anticancer Drug Screen. Data for the cln2 rad14 strain (AID 165);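 also: 0% = growth equal to vehicle treated cultures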; conditions: S. cerevisiae cln2 rad14 strain, at 50.0 µM, hits give high values
Outline: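 Each compound was tested on cln2 rad14 yeast. Inhibition of growth was calculated against vehicle-exposed controls.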

[5] = NCI Yeast Anticancer Drug Screen. Data for the bub3 strain (AID 167); conditions: S. cerevisiae bub3 mutant strain, at 50.0 µM, hits give high values
Outline: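 Compounds were applied to a genetically altered yeast strain carrying a cell-cycle control defect. Growth inhibition was scored against vehicle-treated controls.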

[6] = NCI Yeast Anticancer Drug Screen. Data for the mlh1 rad18 strain (AID 175); conditions: S. cerevisiae mlh1 rad18 strain growth inhibition; at 50.0 µM; hits give high values
Outline: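 Vehicle-treated cultures served as the reference for growth inhibition in a yeast strain carrying DNA damage repair alterations exposed to each compound.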

Measured: growth inhibition

Fc1ccc(C2SCc3nc4ccccc4n32)cc1F (configuration not stated)
inactive: [1] -49.9% | [2] -1.3% | [3] 24.3% | [4] 1.25% | [5] -13.8% | [6] 18.6%

CSc1ncnc2c1ncn2CCC(=O)O
inactive: [1] -33.9% | [2] 11.4% | [3] -42.1% | [4] 8.8% | [5] -13.9% | [6] -19.4%

CC(=O)Nc1ccc(S(=O)(=O)NC(=O)NC(C)C)cc1
inactive: [1] -4.2% | [2] -26.4% | [3] -2.4% | [4] 20% | [5] 3% | [6] 14.3%

Nc1ncnc2c1sc(=S)n2-c1ccccc1
inactive: [1] -5.3% | [2] 4.55% | [3] 13% | [4] -1% | [5] -12.7% | [6] -10.9%

Cc1ccc(C(=O)N/N=C/c2c(O)ccc3ccccc23)cc1
inactive: [1] -4.7% | [2] 20.7% | [3] 9.95% | [4] -24.9% | [5] 38.5% | [6] 27.1%

CCOCCOC(=O)c1ccc(C(C)C)cc1
inactive: [1] 4.9% | [2] 1.75% | [3] 7.8% | [4] -12.8% | [5] 5.25% | [6] 3.5%

CC(C)=CC1CC(=O)C1(C)Sc1ccccc1 (configuration not stated)
inactive: [1] 26.9% | [2] -1.5% | [3] 24.2% | [4] 12.9% | [5] 4.7% | [6] 2.95%

Cc1ccc(S(=O)(=O)c2ccc(C)cc2[N+](=O)[O-])cc1
inactive: [1] 21.8% | [2] -7.5% | [3] 18.5% | [4] -4.95% | [5] 45.7% | [6] -9.75%

N=c1oc2ccc([N+](=O)[O-])cc2cc1C(=O)NCc1ccccc1
inactive: [1] 11.3% | [2] -0.9% | [3] -13.9% | [4] 3.95% | [5] -35.5% | [6] -71.8%

CC12CCC3c4ccc(OC(=O)c5ccc([N+](=O)[O-])cc5)cc4CCC3C1CCC2=O (configuration not stated)
inactive: [1] 13.8% | [2] -6.95% | [3] -6.45% | [4] 5.75% | [5] -0.65% | [6] -1.75%

O=NNc1ccc(SSc2ccc(NN=O)cc2)cc1
inactive: [1] 39.8% | [2] 9.5% | [3] 22.9% | [4] 44.9% | [5] 8.05% | [6] 31.1%

CC(=N\[O-])/C(C)=N/O.CC(=N\[O-])/C(C)=N/O.CCCc1ccncc1.[Cl-].[Cl-].[Rh+3]
inactive: [1] -9.2% | [2] -34% | [3] -29.4% | [4] 13.7% | [5] -44.6% | [6] 3.9%

O=C(NCO)NCOCn1c(=O)n(CO)c(=O)n(CO)c1=O
inactive: [1] 5.05% | [2] -22.6% | [3] -2.5% | [4] 29.9% | [5] 9.7% | [6] -15.9%

CC(=O)Nc1nnc(C)o1
inactive: [1] -0.85% | [2] -3.5% | [3] -1.55% | [4] -40.6% | [5] 10.3% | [6] -2.05%

O=C(Nc1ccc(Br)cn1)c1sc2ccccc2c1Cl
inactive: [1] 8.2% | [2] -9.7% | [3] 26.6% | [4] 19.4% | [5] 16.4% | [6] 14.2%

Cc1[nH]n(-c2ncc(C#N)c(=O)[nH]2)c(=O)c1CCO
inactive: [1] -8.75% | [2] -34.1% | [3] -16% | [4] -31.9% | [5] -11.8% | [6] -71.3%

O=C1C=Cn2cc(-c3ccccc3)c(-c3ccccc3)c21
inactive: [1] -13.3% | [2] -10.3% | [3] -14% | [4] 19.9% | [5] -18.1% | [6] -9.2%

CCOC(=O)CCc1c(C)c2c(O)cc(O)cc2oc1=O
inactive: [1] 3.25% | [2] -3.5% | [3] -19.5% | [4] 8.3% | [5] -42.9% | [6] 20.7%

COc1ccc(C2ON(c3ccccc3)CC=C2C)cc1 (configuration not stated)
inactive: [1] 36% | [2] -3.2% | [3] 5.55% | [4] 13.1% | [5] 19.4% | [6] 13.1%

CC1c2nc(N)nc(N)c2CN1C(=O)c1ccccc1 (configuration not stated)
inactive: [1] 3.25% | [2] -5.7% | [3] -18.9% | [4] -13.6% | [5] -8.85% | [6] -0.85%

CCOC(=O)c1cnc2n(c1=O)[C@H]1CCCC[C@@H]1N2
inactive: [1] 59% | [2] 5.55% | [3] -9.05% | [4] 9.75% | [5] 8.7% | [6] 5.65%

CSC(=S)Nc1nc2ccc(C)cc2s1
inactive: [1] 21.4% | [2] 0.4% | [3] -2.95% | [4] -15% | [5] 11.3% | [6] -14.8%

COC(NC(N)=O)C(=O)O (configuration not stated)
inactive: [1] 6.9% | [2] 12.3% | [3] -1.25% | [4] -0.9% | [5] 11.9% | [6] 13.7%

O=C(O)c1cccn1-c1ccccc1
inactive: [1] -4.05% | [2] -24.6% | [3] -1.55% | [4] -21.1% | [5] -10.2% | [6] -15.6%

CCC(C)C(C)(CO)CO (configuration not stated)
inactive: [1] 1.5% | [2] -20.9% | [3] -3.7% | [4] 20.4% | [5] -14.3% | [6] 25.6%

C[C@]12CC[C@H](OC3CCCCO3)CC1=CC[C@@H]1C2CC[C@]2(C)/C(=N/OCCC#N)CCC12 (some centres not stated)
inactive: [1] 16.9% | [2] 15.2% | [3] -3.85% | [4] -49.4% | [5] 3.3% | [6] 28.1%

CN1N=C(N)c2cn(C3OC(COP(=O)(O)O)C(O)C3O)c3ncnc1c23 (configuration not stated)
inactive: [1] -16.2% | [2] 1.2% | [3] 4.7% | [4] -22.8% | [5] 11.3% | [6] -9.05%

COC(=O)N/N=C(\C)CC(=O)Nc1ccc(Cl)cc1
inactive: [1] -22.9% | [2] -32.6% | [3] -28.2% | [4] -5.95% | [5] -27.2% | [6] -43.7%

COC(=O)c1ccc(OC)cc1O
inactive: [1] 1.5% | [2] 1.8% | [3] -13.4% | [4] -19.9% | [5] 3.2% | [6] -2%

OC1CCCCC1OC1CCc2ccccc2C1 (configuration not stated)
inactive: [1] 19.1% | [2] 19.5% | [3] -5.25% | [4] 29.9% | [5] 50% | [6] 33.1%

Cc1ccc(S(=O)(=O)OC2C(C)(C)C(=O)C2(C)C)cc1
inactive: [1] 7.45% | [2] -2.15% | [3] -0.05% | [4] -11.7% | [5] 17.6% | [6] 8.35%

CCCOc1ccc(/C=C\c2cc(OC)c(OC)c(OC)c2)cc1
inactive: [1] 0.85% | [2] 3.9% | [3] -2.05% | [4] 3.4% | [5] 10.1% | [6] 43.5%

CCC(=O)Nc1cccc(OC(=O)NC2CCCCC2)c1
inactive: [1] 1.35% | [2] 13.1% | [3] 16.2% | [4] 1.3% | [5] 20.2% | [6] 11.1%

CCOC(=O)CCC(NC(=O)OCc1ccccc1)C(=O)NC(CCC(=O)OCC)C(=O)OCC (configuration not stated) (Cbz-Glu(OEt)-Glu(OEt)-OEt; configuration not given here)
inactive: [1] 17.9% | [2] 3.15% | [3] -11.4% | [4] 7.55% | [5] 4.65% | [6] -25.8%

CC1(C)C2CCC1(C)C(NC(N)=O)C2 (configuration not stated)
inactive: [1] -10% | [2] 6.45% | [3] -8.95% | [4] -6.6% | [5] 2.3% | [6] 10.5%

CC(C)c1nc(N)nc(N)n1
inactive: [1] 4.8% | [2] -23.8% | [3] 5.8% | [4] 12.8% | [5] 1% | [6] -16.8%

COc1cc(NCCN=C(N)NC#N)c2ncccc2c1
inactive: [1] 0.95% | [2] 4.75% | [3] -0.7% | [4] -18.4% | [5] -15.4% | [6] 2.6%

O=C(O)c1ccoc1-c1ccccc1
inactive: [1] 12.7% | [2] -6.05% | [3] 10.7% | [4] -26.9% | [5] -7.55% | [6] 22.2%

CC1N=C(c2ccccc2)SC1C (configuration not stated)
inactive: [1] -14.2% | [2] -18.4% | [3] -24.9% | [4] -49.4% | [5] -11% | [6] -38.3%

OC(c1cc(C2CCCCC2)nc2ccccc12)C1CCCCN1 (configuration not stated)
inactive: [1] -13.1% | [2] -0.85% | [3] 8.85% | [4] 2.6% | [5] -5.7% | [6] -12.7%

CCOCc1cnc(SC)nc1N
inactive: [1] -0.75% | [2] 7.35% | [3] -9.45% | [4] -0.25% | [5] -0.15% | [6] -14.4%

SCCNCc1ccco1
inactive: [1] -31.4% | [2] -68.5% | [3] -15.9% | [4] 20.6% | [5] -32.6% | [6] 4.9%
